# Experimental data from PubChem BioAssay.
# Values without a mark were called inactive. This is one part of the list. Active and inactive are the calls of the source. Rule as the data show it, unless noted: active = inhibition above about 30%; inactive = the rest.
# How the values were obtained:
# [1] = tested on: TLR4-MyD88 interaction (human), BLA complementation; experiment: disruptors of TLR4 binding to MyD88 – cell-based, HeLa CL3-4, BLA complementation, FRET ratio, confirmation (AID 941;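 active = mean inhibition across three repeat runs above about 25% carried over from the earlier screen, limit read from the data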;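 also: plate controls were DMSO only for no effect and clavulanic acid blocking BLA at full dose for full effect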); settings: CCF4 FRET ratio, at 8.4 µM, stronger effect = higher value
# [2] = BLA reporter interference in HeLa cells – cell-based, full-length BLA, CCF4 FRET ratio, artefact control for TLR4-MyD88 binding inhibitor project, confirmation (AID 1237;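 active = mean inhibition over three repeats above about 26% taken from the earlier screen, limit read from the data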;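 also: HeLa cells stably expressing beta-lactamase reporter as counterscreen for TLR4-MyD88 inhibitors; 0% = DMSO and 100% = clavulanic acid full inhibition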); settings: at 8.4 µM, stronger effect = higher value
# [3] = blockers of IL-6 STAT3 signaling – U3A cells, luciferase, luminescence, confirmation (AID 1265;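 active = inhibition above the hit cutoff computed for the primary STAT3 screen, cut at about 44% in these data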;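 also: 0% = IL-6 plus DMSO and 100% = IL-6 plus nifuroxazide control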); settings: IL-6 STAT3 luciferase reporter, at 5.7 µM, stronger effect = higher value
# [4] = inhibition of TNF-alpha-driven NF-kB transcription – cell-based, HEK293T, luciferase, TNF-alpha stimulus, counter-screen for STAT3 inhibitor project, confirmation (AID 1308;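 active = inhibition above the mean of solvent-only control wells plus 3 SD, cutoff set per campaign, cut at about 13% in these data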;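 also: 0% = TNF-alpha with DMSO and 100% = TNF-alpha with MG high control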); settings: HEK293T NF-kB luciferase reporter, TNF-alpha induced; at 5.7 µM; stronger effect = higher value
# [5] = inhibition of STAT1-driven transcription – cell-based, NIH 3T3, luciferase luminescence, IFN-gamma, counter-screen for STAT3 inhibitor project, confirmation (AID 1317;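 active = inhibition above the mean plus 3 SD of solvent-only control wells, limit set per screening run, cut at about 16% in these data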;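 also: 0% = DMSO with IFN-gamma and 100% = nifuroxazide control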); settings: NIH 3T3 STAT1-luciferase reporter, IFN-gamma induced, at 5.7 µM, stronger effect = higher value
# [6] = StAR promoter reporter inhibitors, counter-screen for LRH-1 inverse agonist project, cell-based, luminescence, high throughput (AID 651611; in the data active = inhibition above about 28%); settings: StAR promoter luciferase reporter counterscreen, at 3.6 µM, stronger effect = higher value
# [7] = target: Nuclear receptor subfamily 5 group A member 2 (Homo sapiens) (UniProt O00482); experiment: NR5A2 activity suppression in reporter cells – cell-based, luminescence, confirmation (AID 651613; in the data active = inhibition above about 42%;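 also: HEK293T cells co-transfected with LRH-1 and StAR promoter luciferase reporter; 0% = vehicle wells and 100% = parental cells lacking receptor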); settings: cell-based LRH-1 luciferase reporter, inverse agonism; at 3.6 µM; stronger effect = higher value
# Sequence of Nuclear receptor subfamily 5 group A member 2 (Homo sapiens) (O00482 whole entry, looked up): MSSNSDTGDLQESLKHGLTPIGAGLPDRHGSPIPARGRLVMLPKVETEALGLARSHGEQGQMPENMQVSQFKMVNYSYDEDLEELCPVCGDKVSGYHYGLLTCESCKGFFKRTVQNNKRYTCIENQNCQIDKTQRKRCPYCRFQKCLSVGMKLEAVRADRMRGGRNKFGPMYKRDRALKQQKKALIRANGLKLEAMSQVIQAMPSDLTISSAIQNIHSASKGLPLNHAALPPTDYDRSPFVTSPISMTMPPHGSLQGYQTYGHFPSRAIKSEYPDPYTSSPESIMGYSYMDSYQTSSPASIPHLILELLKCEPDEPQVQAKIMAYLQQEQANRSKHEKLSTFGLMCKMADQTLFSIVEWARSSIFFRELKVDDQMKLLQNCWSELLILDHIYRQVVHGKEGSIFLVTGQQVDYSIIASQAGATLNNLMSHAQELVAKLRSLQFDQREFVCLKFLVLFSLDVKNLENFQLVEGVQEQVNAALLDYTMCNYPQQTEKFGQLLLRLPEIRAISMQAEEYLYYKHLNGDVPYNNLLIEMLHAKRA
# [8] = target: Steroidogenic factor 1 (Homo sapiens) (UniProt Q13285); experiment: inverse agonism at SF1 nuclear receptor – cell-based, luminescence, high throughput, counter-screen for LRH-1 inverse agonist project (AID 651614; in the data active = inhibition above about 44%;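 also: cells cotransfected with StAR promoter reporter and SF1 expression vector; 0% = vehicle on cells with receptor and 100% = vehicle on cells lacking receptor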); settings: cell-based SF1 luciferase reporter, at 3.6 µM, stronger effect = higher value
# Sequence of Steroidogenic factor 1 (Homo sapiens) (Q13285 whole entry, looked up, the tested form may be a part): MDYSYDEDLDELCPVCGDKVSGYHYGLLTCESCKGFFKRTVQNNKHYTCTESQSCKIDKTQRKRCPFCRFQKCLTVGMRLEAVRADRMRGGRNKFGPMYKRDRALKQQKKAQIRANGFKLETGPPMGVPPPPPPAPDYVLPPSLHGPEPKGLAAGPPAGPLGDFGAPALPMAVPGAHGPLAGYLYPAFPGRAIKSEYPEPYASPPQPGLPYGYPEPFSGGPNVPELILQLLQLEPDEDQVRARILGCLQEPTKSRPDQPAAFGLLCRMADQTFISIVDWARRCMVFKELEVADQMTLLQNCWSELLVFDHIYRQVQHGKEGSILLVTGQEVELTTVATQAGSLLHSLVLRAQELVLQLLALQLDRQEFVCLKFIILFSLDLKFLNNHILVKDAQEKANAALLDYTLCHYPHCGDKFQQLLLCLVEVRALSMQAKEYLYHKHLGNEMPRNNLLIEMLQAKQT
# [9] = compounds suppressing VP16-driven luciferase signal – cell-based, luminescence, high throughput, counter-screen for LRH-1 inverse agonist project (AID 651615; in the data active = inhibition above about 33%); settings: Gal4-VP16 luciferase reporter cells, at 3.6 µM, stronger effect = higher value
# [10] = VP16-driven transactivation reporter suppression – cell-based, luminescence, HEK293, counter-screen for COUP-TFII antagonist project (AID 687007; in the data active = inhibition above about 13%); settings: HEK293 Gal4-VP16 luciferase reporter, at 8.5 µM, stronger effect = higher value
# [11] = target: COUP transcription factor 2 (Homo sapiens) (UniProt P24468); experiment: retest of COUP-TFII reporter suppressors – cell-based, luciferase reporter, HEK293, triplicate, confirmation (AID 687008;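 active = mean inhibition over three repeats above a set limit taken from the earlier primary screen, cut at about 38% in these data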;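 also: 100% = cells given the luciferase reporter alone without the COUP-TF2 vector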); settings: HEK293 NGFI-A luciferase reporter, luminescence; at 8.5 µM; stronger effect = higher value
# Sequence of COUP transcription factor 2 (Homo sapiens) (P24468 whole entry, looked up): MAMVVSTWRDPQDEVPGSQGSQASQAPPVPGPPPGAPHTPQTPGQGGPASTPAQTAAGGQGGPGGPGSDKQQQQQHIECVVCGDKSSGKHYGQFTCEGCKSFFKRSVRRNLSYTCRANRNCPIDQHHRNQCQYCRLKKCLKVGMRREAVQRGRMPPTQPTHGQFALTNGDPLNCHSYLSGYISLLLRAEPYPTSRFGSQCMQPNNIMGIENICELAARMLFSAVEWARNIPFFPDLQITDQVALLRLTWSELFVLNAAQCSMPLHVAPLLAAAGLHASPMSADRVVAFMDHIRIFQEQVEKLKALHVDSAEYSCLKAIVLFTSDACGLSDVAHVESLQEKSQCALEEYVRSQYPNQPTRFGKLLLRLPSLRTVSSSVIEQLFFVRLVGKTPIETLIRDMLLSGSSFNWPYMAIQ
# [12] = target: Peroxisome proliferator-activated receptor gamma (Homo sapiens) (UniProt P37231); experiment: retested PPARg-SRC-2 recruitment enhancers – biochemical, HTS, confirmation (AID 1297; in the data active = activation above about 22%;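 also: 0% = vehicle alone and 100% = reference agonist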); settings: biochemical SRC-2 recruitment by PPARgamma; at 8 µM; stronger effect = higher value
# Sequence of Peroxisome proliferator-activated receptor gamma (Homo sapiens) (P37231 whole entry, looked up): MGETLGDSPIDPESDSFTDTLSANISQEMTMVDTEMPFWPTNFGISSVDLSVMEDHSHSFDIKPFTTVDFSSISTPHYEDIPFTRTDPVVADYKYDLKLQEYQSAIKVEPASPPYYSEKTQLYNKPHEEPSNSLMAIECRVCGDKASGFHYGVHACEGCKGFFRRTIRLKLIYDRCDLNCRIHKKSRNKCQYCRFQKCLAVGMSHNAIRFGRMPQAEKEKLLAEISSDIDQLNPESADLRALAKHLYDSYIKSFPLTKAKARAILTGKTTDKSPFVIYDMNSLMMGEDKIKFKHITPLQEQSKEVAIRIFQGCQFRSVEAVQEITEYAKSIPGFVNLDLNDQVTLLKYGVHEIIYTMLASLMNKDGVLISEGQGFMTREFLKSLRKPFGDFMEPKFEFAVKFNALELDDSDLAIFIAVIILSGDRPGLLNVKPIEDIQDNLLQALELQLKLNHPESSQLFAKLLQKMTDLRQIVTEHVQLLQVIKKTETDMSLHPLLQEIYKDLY
# [13] = target: Peroxisome proliferator-activated receptor gamma (Homo sapiens) (UniProt P37231); experiment: retest of SRC-1 recruitment enhancers for PPARgamma – biochemical, confirmation (AID 1300; in the data active = activation above about 20%;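 also: 0% = vehicle wells and 100% = reference agonist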); settings: PPARgamma–SRC-1 coactivator recruitment biochemical assay; at 8 µM; stronger effect = higher value
# [14] = target: Peroxisome proliferator-activated receptor gamma (Homo sapiens) + Nuclear receptor coactivator 3 (Homo sapiens) (UniProt P37231+Q9Y6Q9); experiment: agonists promoting SRC-3 binding to PPARgamma – biochemical, confirmation (AID 1301; in the data active = activation above about 24%;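 also: 0% = vehicle wells and 100% = reference agonist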); settings: biochemical PPARgamma-SRC-3 coactivator recruitment, agonist mode; at 8 µM; stronger effect = higher value
# Sequence of Peroxisome proliferator-activated receptor gamma (Homo sapiens) + Nuclear receptor coactivator 3 (Homo sapiens) (P37231 whole entry, looked up): as above
# Sequence of Peroxisome proliferator-activated receptor gamma (Homo sapiens) + Nuclear receptor coactivator 3 (Homo sapiens) (Q9Y6Q9 whole entry, looked up): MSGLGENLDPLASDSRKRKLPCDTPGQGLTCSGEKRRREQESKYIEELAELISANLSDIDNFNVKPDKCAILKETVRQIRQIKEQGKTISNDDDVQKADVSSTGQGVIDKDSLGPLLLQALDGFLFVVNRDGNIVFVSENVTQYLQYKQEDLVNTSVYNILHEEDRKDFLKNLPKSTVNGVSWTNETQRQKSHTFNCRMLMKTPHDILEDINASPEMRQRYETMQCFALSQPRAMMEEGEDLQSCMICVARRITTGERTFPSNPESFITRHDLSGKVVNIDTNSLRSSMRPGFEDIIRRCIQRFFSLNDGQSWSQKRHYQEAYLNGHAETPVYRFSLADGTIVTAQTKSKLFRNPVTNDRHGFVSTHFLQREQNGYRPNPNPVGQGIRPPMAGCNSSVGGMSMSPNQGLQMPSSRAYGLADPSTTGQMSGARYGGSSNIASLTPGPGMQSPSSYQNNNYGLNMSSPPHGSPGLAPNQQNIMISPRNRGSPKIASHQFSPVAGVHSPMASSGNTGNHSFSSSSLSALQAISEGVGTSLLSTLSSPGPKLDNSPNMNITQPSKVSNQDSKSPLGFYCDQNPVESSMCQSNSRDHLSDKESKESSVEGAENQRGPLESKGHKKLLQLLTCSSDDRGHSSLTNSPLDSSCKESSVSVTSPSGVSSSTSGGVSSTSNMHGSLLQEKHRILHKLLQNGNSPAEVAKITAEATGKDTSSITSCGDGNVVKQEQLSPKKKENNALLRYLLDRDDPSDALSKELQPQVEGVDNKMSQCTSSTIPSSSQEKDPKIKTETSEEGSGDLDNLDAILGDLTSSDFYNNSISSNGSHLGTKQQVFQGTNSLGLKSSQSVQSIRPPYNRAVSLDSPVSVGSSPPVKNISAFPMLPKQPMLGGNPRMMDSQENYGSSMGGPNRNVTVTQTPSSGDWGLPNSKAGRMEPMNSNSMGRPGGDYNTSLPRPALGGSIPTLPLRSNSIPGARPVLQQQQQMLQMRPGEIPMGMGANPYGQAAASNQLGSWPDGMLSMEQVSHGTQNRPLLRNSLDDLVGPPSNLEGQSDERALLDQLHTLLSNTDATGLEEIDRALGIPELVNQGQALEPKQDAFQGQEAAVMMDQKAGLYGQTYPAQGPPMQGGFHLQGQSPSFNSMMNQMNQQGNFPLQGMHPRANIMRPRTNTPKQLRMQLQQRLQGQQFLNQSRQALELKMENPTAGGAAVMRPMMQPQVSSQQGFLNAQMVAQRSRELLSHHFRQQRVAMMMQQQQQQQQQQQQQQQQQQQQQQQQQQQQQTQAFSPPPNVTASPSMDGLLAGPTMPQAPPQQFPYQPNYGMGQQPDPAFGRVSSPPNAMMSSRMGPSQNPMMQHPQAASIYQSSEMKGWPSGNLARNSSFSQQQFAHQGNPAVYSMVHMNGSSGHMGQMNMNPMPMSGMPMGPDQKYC
# [15] = target: (Lyso)-N-acylphosphatidylethanolamine lipase (Mus musculus) (UniProt Q8VD66); experiment: mouse ABHD4 hydrolase blockers, triplicate – biochemical, fluorescence polarization, confirmation (AID 720658;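 active = mean inhibition across replicates above the hit cutoff set in the primary screen, cut at about 30% in these data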;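 also: 0% = wild-type ABHD4 with DMSO and 100% = catalytically dead S159A mutant with DMSO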); settings: purified mABHD4, FP-Rh probe fluorescence polarization; at 8.92 µM; stronger effect = higher value
# Sequence of (Lyso)-N-acylphosphatidylethanolamine lipase (Mus musculus) (Q8VD66 whole entry, looked up): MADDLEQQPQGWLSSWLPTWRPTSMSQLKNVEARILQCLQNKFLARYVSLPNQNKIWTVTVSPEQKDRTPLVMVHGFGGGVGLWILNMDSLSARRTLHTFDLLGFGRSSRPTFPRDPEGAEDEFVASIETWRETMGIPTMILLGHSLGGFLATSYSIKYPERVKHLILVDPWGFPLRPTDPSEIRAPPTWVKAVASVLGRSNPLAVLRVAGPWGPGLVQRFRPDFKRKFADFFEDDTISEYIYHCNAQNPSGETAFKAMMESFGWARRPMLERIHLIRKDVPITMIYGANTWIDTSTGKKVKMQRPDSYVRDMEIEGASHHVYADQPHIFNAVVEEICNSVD
# [16] = target: Sphingosine 1-phosphate receptor 4 (Homo sapiens) (UniProt O95977); experiment: blockers of human S1P4 signalling – cell-based, confirmation (AID 1524); settings: S1P4-expressing cell line, antagonist mode, reporter read-out; at 4.98 µM; stronger effect = higher value
# [17] = target: Sphingosine 1-phosphate receptor 1 (Homo sapiens) (UniProt P21453); experiment: blockade of human S1P1 receptor – cell-based, counter-screen for S1P4 antagonist project (AID 1564; in the data active = inhibition above about 40%;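 also: receptor stimulated with S1P near its EC80; 0% = agonist stimulated wells and 100% = vehicle only wells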); settings: cell-based S1P1 antagonist counterscreen, at 4.98 µM, stronger effect = higher value
# [18] = suppression of KLF5 promoter-driven luciferase – DLD-1 cells, luminescence, confirmation (AID 1834;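 active = inhibition above a set limit taken from the earlier primary screen, cut at about 63% in these data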;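 also: 0% = DMSO wells and 100% = LY294002 at 200 µM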); settings: DLD-1 KLF5 promoter firefly luciferase reporter, at 4 µM, stronger effect = higher value
# [19] = IEC-6 intestinal cell killing – luminescence, triplicate, cytotoxicity control for KLF5 inhibitor project (AID 1905; in the data active = inhibition above about 23%;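 also: cells exposed to compounds for 48 hours before viability read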); settings: IEC-6 rat intestinal cells, viability luminescence; at 4 µM; stronger effect = higher value
# [20] = target: Nuclear receptor coactivator 3 (Homo sapiens) (UniProt Q9Y6Q9); experiment: NCOA3 GAL4-fusion reporter inhibition – cell-based, luminescence, quadruplicate, confirmation (AID 588792;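 active = mean inhibition over 43.08%, the solvent-only control mean plus 3 SD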;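 also: 0% = DMSO treated cells and 100% = gossypol at 36 µM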); settings: HEK293 GAL4-SRC3 luciferase reporter, at 3.6 µM, stronger effect = higher value
# Sequence of Nuclear receptor coactivator 3 (Homo sapiens) (Q9Y6Q9 whole entry, looked up, the tested form may be a part): as the sequence (Q9Y6Q9 whole entry, looked up) above
# [21] = tested on: transactivating tegument protein VP16 (Human herpesvirus 1), Gal4-VP16 luciferase reporter; experiment: repression of VP16-driven luciferase reporter – cell-based, luminescence, high throughput, counter-screen for SRC3 inhibitor project (AID 588794); settings: mammalian cells, at 3.6 µM, stronger effect = higher value
# [22] = target: Nuclear receptor coactivator 1 (Homo sapiens) (UniProt Q15788); experiment: NCOA1 GAL4-fusion reporter inhibition – cell-based, luminescence, quadruplicate, confirmation (AID 588820;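 active = mean inhibition above 46.68%, the untreated control wells mean plus 3 SD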;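 also: 0% = DMSO wells and 100% = gossypol 36 µM treated wells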); settings: HEK293 GAL4-SRC1 luciferase reporter, at 3.6 µM, stronger effect = higher value
# [23] = repression of VP16-driven luciferase reporter – cell-based, luminescence, high throughput, counter-screen for SRC1 inhibitor project (AID 588824; in the data active = inhibition above about 25%); settings: cell-based VP16 transactivation luciferase luminescence; at 3.6 µM; stronger effect = higher value
# [24] = target: Photoreceptor-specific nuclear receptor (Homo sapiens) (UniProt Q9Y5X4); experiment: retest of NR2E3-NCOR disrupting agonists – cell-based, luminescence, CHO-S two-hybrid, confirmation (AID 624378;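 active = average inhibition above a cutoff equal to the mean inhibition of all tested compounds plus one SD, cut at about 70% in these data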;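 also: 0% = DMSO in NR2E3 cells and 100% = DMSO in cells lacking NR2E3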); settings: CHO-S mammalian two-hybrid NR2E3-NCOR, luciferase luminescence; at 3.98 µM; stronger effect = higher value
# [25] = nonselective effects on VP16 transactivation – cell-based, luminescence, CHO-S, high throughput, counter-screen for NR2E3 agonist project, confirmation (AID 624379;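 active = mean inhibition above a cutoff equal to the average over all tested compounds plus one standard deviation, cut at about 70% in these data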;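 also: 0% = DMSO with VP16-transfected cells and 100% = DMSO with cells lacking VP16; higher means less reporter light so more repression of VP16 activity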); settings: CHO-S GAL4-VP16 luciferase reporter, at 3.98 µM, stronger effect = higher value
# [26] = target: Induced myeloid leukemia cell differentiation protein Mcl-1 (Homo sapiens) (UniProt Q07820); experiment: MCL1-BIM peptide interaction disruptors – biochemical, fluorescence polarization, triplicate, confirmation (AID 2168;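 active = inhibition above the average of all tested compounds plus 3 SD, cut at about 40% in these data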;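 also: 0% = DMSO wells and 100% = unlabeled Bim-BH3 control peptide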); settings: GST-MCL1 / FITC-Bim-BH3 fluorescence polarization; at 10.9 µM; stronger effect = higher value
# [27] = target: Platelet-activating factor acetylhydrolase (Homo sapiens) (UniProt Q13093); experiment: inhibition of plasma PAF acetylhydrolase – biochemical, fluorescence polarization, human, confirmation (AID 463230;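 active = mean inhibition of the triplicate above the hit cutoff set for the earlier primary screen, cut at about 25% in these data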;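 also: 0% = enzyme with DMSO and 100% = wells lacking pPAFAH enzyme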); settings: recombinant pPAFAH, FP-Rh probe fluorescence polarization; at 3.39 µM; stronger effect = higher value
# Sequence of Platelet-activating factor acetylhydrolase (Homo sapiens) (Q13093 whole entry, looked up): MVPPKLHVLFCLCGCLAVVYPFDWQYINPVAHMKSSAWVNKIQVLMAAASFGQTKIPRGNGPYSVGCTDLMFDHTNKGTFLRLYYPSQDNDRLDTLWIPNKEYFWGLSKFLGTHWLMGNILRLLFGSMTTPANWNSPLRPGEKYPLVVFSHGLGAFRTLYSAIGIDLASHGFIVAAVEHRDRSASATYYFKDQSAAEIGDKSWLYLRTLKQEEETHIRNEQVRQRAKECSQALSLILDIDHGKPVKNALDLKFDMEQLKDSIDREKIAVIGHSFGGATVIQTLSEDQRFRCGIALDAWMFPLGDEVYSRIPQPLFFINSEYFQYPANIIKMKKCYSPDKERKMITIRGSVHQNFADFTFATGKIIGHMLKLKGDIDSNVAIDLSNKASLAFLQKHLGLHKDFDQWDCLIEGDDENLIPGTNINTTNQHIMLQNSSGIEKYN
# [28] = target: Glutathione S-transferase omega-1 (Homo sapiens) (UniProt P78417); experiment: recombinant GSTO1 blockers, retest – biochemical, fluorescence polarization, triplicate, counter-screen for RBBP9 inhibitor project, confirmation (AID 2176;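 active = inhibition above the primary screen's cutoff, its mean inhibition plus 3 SD, cut at about 35% in these data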;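 also: loss of polarization as inhibitors block binding of rhodamine sulfonate ester activity probe; 0% = GSTO1 with DMSO and 100% = wells lacking GSTO1 enzyme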); settings: recombinant GSTO1, probe fluorescence polarization; at 5.96 µM; stronger effect = higher value
# Sequence of Glutathione S-transferase omega-1 (Homo sapiens) (P78417 whole entry, looked up): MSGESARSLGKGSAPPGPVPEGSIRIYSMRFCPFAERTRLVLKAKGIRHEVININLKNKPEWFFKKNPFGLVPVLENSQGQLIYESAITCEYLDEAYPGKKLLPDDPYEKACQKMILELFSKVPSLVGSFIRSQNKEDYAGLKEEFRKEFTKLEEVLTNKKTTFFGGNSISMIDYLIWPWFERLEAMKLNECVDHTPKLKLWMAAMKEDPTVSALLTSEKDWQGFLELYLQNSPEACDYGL
# [29] = target: Protein-arginine deiminase type-4 (Homo sapiens) (UniProt Q9UM07); experiment: protein arginine deiminase 4 blockade, retest – biochemical, fluorescence polarization, confirmation (AID 488796;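 active = mean inhibition across replicates above the hit cutoff set by the earlier primary screen, cut at about 15% in these data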;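 also: inhibitors block active-site labeling by the probe so polarization falls; 0% = PAD4 with probe and DMSO and 100% = probe without PAD4 enzyme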); settings: recombinant PAD4, RCA probe fluorescence polarization; at 6.36 µM; stronger effect = higher value
# [30] = target: Platelet-activating factor acetylhydrolase IB subunit alpha1 (Homo sapiens) (UniProt Q15102); experiment: inhibition of PAF acetylhydrolase 1B subunit 3 – biochemical, fluorescence polarization, human, confirmation (AID 493032;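 active = average inhibition over triplicate runs above the hit cutoff set in the earlier primary screen, cut at about 25% in these data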;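 also: 0% = enzyme with DMSO and 100% = wells lacking PAFAH1B3 protein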); settings: recombinant PAFAH1B3, FP-Rh activity-based probe, at 3.39 µM, stronger effect = higher value
compound,measurement,setting,value
COc1ccc(CN2CCN(c3ccccc3F)CC2)c(OC)c1,inhibition,[1],-8.64%
same,inhibition,[2],4.55%
CC1=CC(=Cc2sc3ccccc3[n+]2C)C=C(C)O1,inhibition,[3],77.1% (active)
same,inhibition,[4],22.8% (active)
same,inhibition,[5],22.2% (active)
same,inhibition,[6],50.2% (active)
same,inhibition,[7],105% (active)
same,inhibition,[8],80.4% (active)
same,inhibition,[9],87.6% (active)
same,inhibition,[10],8.63%
same,inhibition,[11],55% (active)
COc1cc(-n2c(=S)[nH]c3ccc(C)cc3c2=O)c(Cl)cc1Cl,activation,[12],24.6% (active)
same,activation,[13],12.2%
same,activation,[14],12.4%
same,inhibition,[15],37.6% (active)
CSC1=NP(=S)(SC)N(C)c2nc3n(c21)CCC3 (stereo unspecified),activation,[12],51.6% (active)
same,activation,[13],33.3% (active)
same,activation,[14],35.7% (active)
CN(C)CC1Oc2ccccc2OC1(O)c1ccccc1 (stereo unspecified),inhibition,[16],100% (active)
same,inhibition,[17],23.3%
CCCCCCCCCCCCn1ccc(=N)cc1,inhibition,[18],62.6% (active)
same,inhibition,[19],46.8% (active)
same,inhibition,[20],67.6% (active)
same,inhibition,[21],78.8% (active)
same,inhibition,[22],53.8% (active)
same,inhibition,[23],78.9% (active)
same,inhibition,[24],99.7% (active)
same,inhibition,[25],86.7% (active)
same,inhibition,[6],74.4% (active)
same,inhibition,[7],101% (active)
same,inhibition,[8],92.7% (active)
same,inhibition,[9],89.8% (active)
same,inhibition,[10],14.2% (active)
same,inhibition,[11],76.4% (active)
COc1ccc(N2C(=O)/C(=C/c3ccco3)C(=O)NC2=S)cc1,inhibition,[26],55.3% (active)
same,inhibition,[27],17.3%
O=C1NC(=O)N(c2ccccc2)C(=O)/C1=C/c1ccc([N+](=O)[O-])s1,inhibition,[26],66.3% (active)
same,inhibition,[27],44% (active)
CCOC(=O)c1c(N)n(Cc2ccccc2)c2nc3ccccc3nc12,inhibition,[28],13.8%
same,inhibition,[29],-4.66%
same,inhibition,[30],8.51%
CCOc1cccc(=NC2CCCCC2)c2c(C)[nH]c(C)c12,inhibition,[20],21.3%
same,inhibition,[21],20.1%
same,inhibition,[15],16.3%
O=C(O)COc1ccccc1/C=C1\C(=O)NC(=O)N(CCC2=CCCCC2)C1=O,inhibition,[28],9.09%
CCNc1nc2[nH]c(=O)c3c(c2s1)OC(N)=C(C#N)C3c1cccs1 (stereo unspecified),inhibition,[28],7.87%
